Reference: the supplement of paper PMC12067093, “Discovery and optimisation of a covalent ligand for TRIM25 and its application to targeted protein ubiquitination” (Chemical Science, 2025)
The full data set covers some 21,000 targets. This sample favours those with the largest changes.

Compound: CC1Cc2ccccc2N1C(=O)C1CCCN(C1)C(=O)CCl (mixture of isomers) [TRIM25 ligand 11 (diastereomer mixture)]
Test: probe-labelled cysteine peptide fold change vs DMSO (competition) (log2 fold change); higher = less target engagement (more negative = stronger competition)
Details: THP-1, incubation time: 4 h
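Further: competitive chemoproteomic profiling in live THP-1 cells with an iodoacetamide desthiobiotin (IA-DTB) probe, comparing probe-labelled peptide intensities in compound-treated cells against DMSO-treated controls.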

Chain of UniProt Q14119 (Q14119 whole entry, looked up): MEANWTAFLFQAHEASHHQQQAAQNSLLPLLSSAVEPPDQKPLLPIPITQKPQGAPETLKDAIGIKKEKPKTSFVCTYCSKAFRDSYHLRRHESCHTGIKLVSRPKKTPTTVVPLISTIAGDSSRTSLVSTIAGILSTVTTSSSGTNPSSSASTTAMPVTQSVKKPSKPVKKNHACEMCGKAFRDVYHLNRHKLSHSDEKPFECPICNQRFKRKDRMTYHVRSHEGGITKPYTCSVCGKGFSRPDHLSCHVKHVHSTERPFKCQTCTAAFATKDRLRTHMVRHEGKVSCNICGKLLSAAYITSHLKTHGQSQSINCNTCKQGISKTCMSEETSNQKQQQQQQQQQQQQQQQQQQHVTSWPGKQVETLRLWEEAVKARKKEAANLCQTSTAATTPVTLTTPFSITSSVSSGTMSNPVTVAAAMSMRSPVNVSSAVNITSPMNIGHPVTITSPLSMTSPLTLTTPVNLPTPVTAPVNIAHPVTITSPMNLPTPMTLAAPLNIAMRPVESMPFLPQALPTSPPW
Chain of UniProt P26640 (P26640 whole entry, looked up): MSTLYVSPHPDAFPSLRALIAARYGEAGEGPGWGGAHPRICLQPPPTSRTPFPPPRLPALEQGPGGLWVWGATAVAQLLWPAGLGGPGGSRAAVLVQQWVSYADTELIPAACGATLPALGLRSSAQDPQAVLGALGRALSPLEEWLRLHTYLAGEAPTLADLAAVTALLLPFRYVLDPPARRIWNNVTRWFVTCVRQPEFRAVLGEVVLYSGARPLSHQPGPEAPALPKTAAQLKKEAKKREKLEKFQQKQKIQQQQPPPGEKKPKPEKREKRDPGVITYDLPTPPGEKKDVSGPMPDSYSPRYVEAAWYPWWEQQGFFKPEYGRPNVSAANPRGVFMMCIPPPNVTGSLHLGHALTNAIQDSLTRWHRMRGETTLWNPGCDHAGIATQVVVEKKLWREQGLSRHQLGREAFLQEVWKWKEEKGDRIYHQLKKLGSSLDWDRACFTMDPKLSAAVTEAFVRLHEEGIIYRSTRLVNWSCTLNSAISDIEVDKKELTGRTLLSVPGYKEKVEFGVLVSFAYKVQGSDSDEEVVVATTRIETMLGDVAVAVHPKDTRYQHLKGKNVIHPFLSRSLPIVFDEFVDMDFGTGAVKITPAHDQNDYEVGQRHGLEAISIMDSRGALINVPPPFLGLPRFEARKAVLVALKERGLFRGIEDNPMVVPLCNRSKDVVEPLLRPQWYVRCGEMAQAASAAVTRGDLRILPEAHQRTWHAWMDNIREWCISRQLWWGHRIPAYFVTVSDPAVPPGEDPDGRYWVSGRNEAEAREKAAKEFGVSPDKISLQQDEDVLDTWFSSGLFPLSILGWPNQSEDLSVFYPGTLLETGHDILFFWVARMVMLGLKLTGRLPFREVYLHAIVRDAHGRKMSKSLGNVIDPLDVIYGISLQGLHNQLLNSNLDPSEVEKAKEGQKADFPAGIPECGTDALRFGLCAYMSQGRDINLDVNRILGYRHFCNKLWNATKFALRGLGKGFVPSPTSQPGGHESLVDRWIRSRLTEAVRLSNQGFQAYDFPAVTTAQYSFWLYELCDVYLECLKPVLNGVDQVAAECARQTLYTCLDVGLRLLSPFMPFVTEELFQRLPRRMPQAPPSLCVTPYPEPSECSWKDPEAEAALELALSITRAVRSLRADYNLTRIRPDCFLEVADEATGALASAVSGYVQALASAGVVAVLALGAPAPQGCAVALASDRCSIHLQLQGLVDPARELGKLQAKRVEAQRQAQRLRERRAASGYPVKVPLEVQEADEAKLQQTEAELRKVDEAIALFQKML
Chain of UniProt Q9NNW7 (Q9NNW7 whole entry, looked up): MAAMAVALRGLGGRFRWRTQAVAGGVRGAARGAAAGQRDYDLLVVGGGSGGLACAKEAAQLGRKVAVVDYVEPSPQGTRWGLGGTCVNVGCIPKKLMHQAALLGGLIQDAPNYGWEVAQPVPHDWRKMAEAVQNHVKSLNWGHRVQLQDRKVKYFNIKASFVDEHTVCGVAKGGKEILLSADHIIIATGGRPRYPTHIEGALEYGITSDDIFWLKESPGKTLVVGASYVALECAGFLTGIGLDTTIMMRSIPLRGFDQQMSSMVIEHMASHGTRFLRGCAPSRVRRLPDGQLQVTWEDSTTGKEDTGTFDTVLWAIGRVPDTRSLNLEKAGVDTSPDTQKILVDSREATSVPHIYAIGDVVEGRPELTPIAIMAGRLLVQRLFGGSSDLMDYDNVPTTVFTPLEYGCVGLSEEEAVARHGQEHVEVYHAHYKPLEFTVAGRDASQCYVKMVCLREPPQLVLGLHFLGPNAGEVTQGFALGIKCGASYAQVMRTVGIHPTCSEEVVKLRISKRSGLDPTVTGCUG
Chain of UniProt Q9H4B7 (Q9H4B7 whole entry): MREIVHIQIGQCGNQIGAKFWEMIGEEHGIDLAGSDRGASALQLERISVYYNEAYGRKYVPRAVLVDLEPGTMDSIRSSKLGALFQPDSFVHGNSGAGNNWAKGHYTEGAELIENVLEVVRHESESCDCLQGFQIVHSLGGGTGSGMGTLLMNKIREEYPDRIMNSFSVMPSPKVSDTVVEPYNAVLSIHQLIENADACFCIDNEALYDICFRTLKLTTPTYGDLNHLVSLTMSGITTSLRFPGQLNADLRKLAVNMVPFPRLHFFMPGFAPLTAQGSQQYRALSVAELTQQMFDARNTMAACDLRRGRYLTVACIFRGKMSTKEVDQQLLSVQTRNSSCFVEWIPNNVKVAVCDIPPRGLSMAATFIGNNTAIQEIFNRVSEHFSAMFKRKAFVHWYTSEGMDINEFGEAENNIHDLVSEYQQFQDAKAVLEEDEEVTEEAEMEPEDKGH
Chain of UniProt Q8N806 (Q8N806 whole entry, looked up): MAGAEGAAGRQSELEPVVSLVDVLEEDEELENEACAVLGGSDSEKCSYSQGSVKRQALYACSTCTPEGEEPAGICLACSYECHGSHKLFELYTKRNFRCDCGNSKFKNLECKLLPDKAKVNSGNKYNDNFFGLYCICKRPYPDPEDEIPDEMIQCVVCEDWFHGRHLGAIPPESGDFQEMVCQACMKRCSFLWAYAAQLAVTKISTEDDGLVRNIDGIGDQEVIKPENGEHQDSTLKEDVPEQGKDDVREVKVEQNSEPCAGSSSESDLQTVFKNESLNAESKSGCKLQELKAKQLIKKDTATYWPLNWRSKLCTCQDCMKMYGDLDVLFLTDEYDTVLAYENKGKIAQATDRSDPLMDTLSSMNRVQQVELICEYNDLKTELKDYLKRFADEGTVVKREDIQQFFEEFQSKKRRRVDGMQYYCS
Chain of UniProt Q96T88 (Q96T88 whole entry, looked up): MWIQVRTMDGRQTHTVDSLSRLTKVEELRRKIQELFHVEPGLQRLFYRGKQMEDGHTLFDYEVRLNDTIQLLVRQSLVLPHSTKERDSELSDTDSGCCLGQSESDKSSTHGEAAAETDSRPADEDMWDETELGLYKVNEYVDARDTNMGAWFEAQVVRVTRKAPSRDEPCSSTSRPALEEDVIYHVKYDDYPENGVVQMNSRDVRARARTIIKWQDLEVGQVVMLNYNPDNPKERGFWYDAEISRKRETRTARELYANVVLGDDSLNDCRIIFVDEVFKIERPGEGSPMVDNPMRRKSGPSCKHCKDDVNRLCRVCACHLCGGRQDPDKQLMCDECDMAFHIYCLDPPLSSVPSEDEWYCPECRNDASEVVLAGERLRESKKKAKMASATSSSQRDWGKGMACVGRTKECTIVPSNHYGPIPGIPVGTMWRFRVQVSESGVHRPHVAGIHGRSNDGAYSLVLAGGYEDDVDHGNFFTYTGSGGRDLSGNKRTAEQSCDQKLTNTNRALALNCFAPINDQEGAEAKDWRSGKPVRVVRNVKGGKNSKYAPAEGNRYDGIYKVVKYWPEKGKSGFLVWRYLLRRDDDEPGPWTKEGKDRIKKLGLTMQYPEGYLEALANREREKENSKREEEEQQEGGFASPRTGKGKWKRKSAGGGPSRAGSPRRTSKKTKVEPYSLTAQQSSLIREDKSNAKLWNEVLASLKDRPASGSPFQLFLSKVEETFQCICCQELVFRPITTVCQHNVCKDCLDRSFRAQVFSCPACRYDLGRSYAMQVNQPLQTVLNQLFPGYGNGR
Chain of UniProt P50552 (P50552 whole entry, looked up): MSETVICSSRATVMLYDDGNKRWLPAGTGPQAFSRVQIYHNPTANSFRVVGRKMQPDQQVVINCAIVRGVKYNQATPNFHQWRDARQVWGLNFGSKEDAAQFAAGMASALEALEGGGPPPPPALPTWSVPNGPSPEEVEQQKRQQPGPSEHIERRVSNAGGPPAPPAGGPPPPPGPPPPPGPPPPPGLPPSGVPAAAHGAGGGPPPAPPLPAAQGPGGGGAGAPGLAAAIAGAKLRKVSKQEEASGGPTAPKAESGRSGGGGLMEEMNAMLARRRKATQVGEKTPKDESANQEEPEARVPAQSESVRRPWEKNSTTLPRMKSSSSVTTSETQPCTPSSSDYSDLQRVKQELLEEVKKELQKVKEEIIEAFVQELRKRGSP
Chain of UniProt Q9HCJ6 (Q9HCJ6 whole entry, looked up): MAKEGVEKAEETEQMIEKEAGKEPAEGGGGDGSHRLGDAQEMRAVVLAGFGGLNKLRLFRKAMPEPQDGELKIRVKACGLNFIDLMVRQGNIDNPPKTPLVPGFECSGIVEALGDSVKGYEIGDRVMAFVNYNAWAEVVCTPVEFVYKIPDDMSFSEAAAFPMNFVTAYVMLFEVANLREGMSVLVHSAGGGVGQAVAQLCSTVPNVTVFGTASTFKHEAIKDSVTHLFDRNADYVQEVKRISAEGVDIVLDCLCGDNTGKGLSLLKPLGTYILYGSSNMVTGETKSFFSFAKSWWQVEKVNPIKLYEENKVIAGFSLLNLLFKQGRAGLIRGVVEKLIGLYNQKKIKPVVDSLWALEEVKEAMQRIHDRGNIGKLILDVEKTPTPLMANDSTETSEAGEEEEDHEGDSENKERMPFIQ
Chain of UniProt Q9NPD8 (Q9NPD8 whole entry, looked up): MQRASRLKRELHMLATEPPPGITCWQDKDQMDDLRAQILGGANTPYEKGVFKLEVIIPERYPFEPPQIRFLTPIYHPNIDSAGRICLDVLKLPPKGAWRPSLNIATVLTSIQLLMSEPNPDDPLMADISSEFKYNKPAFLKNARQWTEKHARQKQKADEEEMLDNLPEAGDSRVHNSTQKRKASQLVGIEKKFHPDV

Target	probe-labelled cysteine peptide fold change (10 µM)	probe-labelled cysteine peptide fold change (50 µM)
UGP2_Q16851_123_LNGGLGTSMGCK (UniProt Q16851)	-0.0886	-0.138
WDR7_Q9Y4E6_326_ELLICPPVTR (UniProt Q9Y4E6)	0.0845	0.185
WDR70_Q9NW82_383_QAHDSGTDTSCVTFSYDGNVLASR (UniProt Q9NW82)	0.312	-0.591
WAPL_Q7Z5K2_891_ALQHCEELIQQYNR (UniProt Q7Z5K2)	0.739	0.496
WWP2_O00308_186_HQPPSTNCFGGR (UniProt O00308)	-0.035	-0.168
TUBG1_P23258_316_QTNHCYIAILNIIQGEVDPTQVHK<|>TUBG2_Q9NRH3_316_QTNHCYIAILNIIQGEVDPTQVHK (UniProt Q9NRH3+P23258)	0.00794	-0.013
XPC_Q01831_514_MCSDGEK (UniProt Q01831)	-0.0167	-0.0661
USP40_Q9NVE5_50_NQGGTCYLNSLLQTLHFTPEFR (UniProt Q9NVE5)	-0.26	-0.513
TXNIP_Q9H3M7_36_VIVEVCEVTR (UniProt Q9H3M7)	0.136	0.375
UBR2_Q8IWV8_1332_VHPNEEDPRVPIMCWGSCAYTIQSIER (UniProt Q8IWV8)	-0.326	-0.616
UBA1_P22314_234_DNPGVVTCLDEAR (UniProt P22314)	0.0251	-0.108
TTC4_O95801_174_HFAEAVNWCDEGLQIDAK (UniProt O95801)	-0.0931	0.216
TXN2_Q99757_93_VVNSETPVVVDFHAQWCGPCK (UniProt Q99757)	-0.376	-1.25
WDFY1_Q8IWB7_189_LEQNTCSVITTLK (UniProt Q8IWB7)	0.462	0.551
UBR1_Q8IWV7_1726_LHLVWQQHCIIEEIAR (UniProt Q8IWV7)	-0.0216	0.0386
TXNL1_O43396_135+137+149_AGCECLNESDEHGFDNCLR (UniProt O43396)	-0.02	-0.634
VCPIP1_Q96JH7_207+219_SQECLIPVHVDGDGHCLVHAVSR (UniProt Q96JH7)	-0.42	-1.06
TUBB1_Q9H4B7_12_MREIVHIQIGQCGNQIGAK (UniProt Q9H4B7)	0.489	0.674
VARS_P26640_1185_CSIHLQLQGLVDPARELGK (UniProt P26640)	-0.114	-0.105
WDR91_A4D1P6_246_LGDSELAMVCSQR (UniProt A4D1P6)	-0.0616	-0.273
VPS13C_Q709C8_2276+2289_GIEHSLIEENCGVVVESIQVTLECGLGHR (UniProt Q709C8)	0.105	-0.00969
UAP1L1_Q3KQV9_50_AALLAELALLEPEALREHCR (UniProt Q3KQV9)	0.0804	0.0782
TSPYL1_Q9H0U9_375_NQDLICSFFTWFSDHSLPESDK (UniProt Q9H0U9)	0.789	0.39
UIMC1_Q96RL1_121_AIAESLNSCRPSDASATR (UniProt Q96RL1)	0.14	-0.0493
WDHD1_O75717_781_CVELADLMTQNAVNLAIK (UniProt O75717)	0.0994	0.0632
WDFY4_Q6ZS81_878_QVMCEAGLLGTLMASCHR (UniProt Q6ZS81)	0.0899	-0.0334
TTC28_Q96AY4_726_ALGNLGDIFICK (UniProt Q96AY4)	0.224	0.1

Target	probe-labelled cysteine peptide fold change (10 µM)	probe-labelled cysteine peptide fold change (50 µM)
UBE2O_Q9C0C9_598_VQSCPDPAVYGVVQSGDHIGR (UniProt Q9C0C9)	-0.0239	-0.0974
VCPIP1_Q96JH7_219_SQECLIPVHVDGDGHCLVHAVSR (UniProt Q96JH7)	-0.566	-1.68
TRMT1_Q9NXH9_351_QALVFQCVGCGAFHLQR (UniProt Q9NXH9)	0.147	0.318
VEZF1_Q14119_327_TCMSEETSNQK (UniProt Q14119)	-0.186	-0.42
WDFY4_Q6ZS81_835_QWPDLEERMDEGDAAIMHPGVVCIMVR (UniProt Q6ZS81)	-0.279	-0.333
UHRF1_Q96T88_497_TAEQSCDQK (UniProt Q96T88)	0.0456	-0.184
VAT1L_Q9HCJ6_253+255_ISAEGVDIVLDCLCGDNTGK (UniProt Q9HCJ6)	0.196	-0.072
UBR4_Q5T4S7_4839+4841_QMEELIEEPGLTCCICR (UniProt Q5T4S7)	0.337	0.209
UBE2E1_P51965_131_IYHCNINSQGVICLDILK (UniProt P51965)	0.0832	0.188
VPS51_Q9UID3_226_AIQDDCQVITAR (UniProt Q9UID3)	-0.0611	0.0255
VPS37A_Q8NEZ2_375_TICHCR (UniProt Q8NEZ2)	0.905	0.772
TTF2_Q9UNY4_1118_FVCEGTVEEK (UniProt Q9UNY4)	-0.132	-0.00382
WDR11_Q9BZH6_411_NSSSGVSPLYSPVSFCGIPVGVLQNK (UniProt Q9BZH6)	-0.0944	-0.0348
XPC_Q01831_224_NNICSQPDLHAIGLSIIPAR (UniProt Q01831)	-0.0894	0.0467
WDR37_Q9Y2I8_329_TANLYDVETSELVHSLTGHDQELTHCCTHPTQR (UniProt Q9Y2I8)	0.0866	-0.193
VPS72_Q15906_163_GPHCERPLTQEELLR (UniProt Q15906)	0.0992	-0.085
UFC1_Q9Y3C8_116_ICLTDHFKPLWAR (UniProt Q9Y3C8)	-0.522	-0.68
UBE2Z_Q9H832_243_NYNECIR (UniProt Q9H832)	-0.049	-0.0648
VCPIP1_Q96JH7_940_HCTFPHLPGK (UniProt Q96JH7)	0.0492	0.0163
UNK_Q9C0B0_100_YDEATGLCPEGDECPFLHR (UniProt Q9C0B0)	0.613	0.284
UNK_Q9C0B0_299+308_CNDMQQSGSCPR (UniProt Q9C0B0)	0.0296	-0.132
UAP1L1_Q3KQV9_271_LADPVFIGFCVLQGADCGAK (UniProt Q3KQV9)	-0.0621	-0.144
UBE2T_Q9NPD8_86_ICLDVLK (UniProt Q9NPD8)	-0.00663	0.103
TXNIP_Q9H3M7_49_ILACGVAK (UniProt Q9H3M7)	0.365	0.565
VASP_P50552_7_SETVICSSR (UniProt P50552)	0.55	0.717
TXNDC11_Q6PKC3_815_ECLQSEAVLQR (UniProt Q6PKC3)	-0.111	-0.159
VPS45_Q9NRW7_359_NLLEVSEVEQELACQNDHSSALQNIK (UniProt Q9NRW7)	0.273	-0.0913

Target	probe-labelled cysteine peptide fold change (10 µM)	probe-labelled cysteine peptide fold change (50 µM)
VRK3_Q8IV63_128_TSCSPQK (UniProt Q8IV63)	0.0233	-0.142
TTC37_Q6PGP7_1162_CLLTSAIYALQGR (UniProt Q6PGP7)	-0.13	-0.0818
UBR7_Q8N806_374_VQQVELICEYNDLK (UniProt Q8N806)	-0.0738	0.0769
USP6_P35125_1036_AQAEPINLDSCLR (UniProt P35125)	-0.111	-0.0406
VPS13B_Q7Z7G8_3937_VACDVEVDGVR (UniProt Q7Z7G8)	0.0676	-0.592
VCP_P55072_174_VVETDPSPYCIVAPDTVIHCEGEPIKR (UniProt P55072)	0.0996	-0.0884
TRMT1_Q9NXH9_376_FSAACGPPVTPECEHCGQR (UniProt Q9NXH9)	0.157	0.015
TSR1_Q2NL82_618_AKEELIFHCGFR (UniProt Q2NL82)	0.00999	0.0707
TTLL12_Q14166_418_WGEDNHWICK (UniProt Q14166)	0.0917	0.0468
TUBA1B_P68363_213_SKLEFSIYPAPQVSTAVVEPYNSILTTHTTLEHSDCAFMVDNEAIYDICRR<|>TUBA4A_P68366_213_SKLEFSIYPAPQVSTAVVEPYNSILTTHTTLEHSDCAFMVDNEAIYDICRR<|>TUBA1A_Q9BQE3_213_SKLEFSIYPAPQVSTAVVEPYNSILTTHTTLEHSDCAFMVDNEAIYDICRR (UniProt Q9BQE3+P68366+P68363)	0.181	-0.0591
UNC13D_Q70J99_255_CREDQWYPLEPR (UniProt Q70J99)	-0.0799	-0.0552
XPA_P23025_126+129_EFMDSYLMNHFDLPTCDNCR (UniProt P23025)	0.169	0.182
VAV1_P15498_31_VTWDGAQVCELAQALR (UniProt P15498)	0.0648	0.411
TTC21B_Q7Z4L5_72_QDVSLCSLLALIYAHK (UniProt Q7Z4L5)	0.155	0.138
TXNRD2_Q9NNW7_279_GCAPSR (UniProt Q9NNW7)	0.829	0.386
TTC27_Q6P3X3_374_NNPVHTLTEVELLAFTSCLLSQPK (UniProt Q6P3X3)	0.253	0.421
WDR44_Q5JSH3_642_ECLCCFQHIDFVTAIAFHPR (UniProt Q5JSH3)	0.143	0.281
TYK2_P29597_1140_CPCEVYHLMK (UniProt P29597)	-0.0795	-0.214
TXNL1_O43396_135+149_AGCECLNESDEHGFDNCLR (UniProt O43396)	0.0914	-0.234
WNK1_Q9H4A3_1135_VVECQLETHNR (UniProt Q9H4A3)	0.0982	0.156
WDR12_Q9GZL7_185_ALHCCR (UniProt Q9GZL7)	0.0665	0.103
UFC1_Q9Y3C8_116_ICLTDHFK (UniProt Q9Y3C8)	-0.127	-0.0548
UBR4_Q5T4S7_4146_QAACTIVEALATIPSR (UniProt Q5T4S7)	0.0371	-0.0346
USP19_O94966_1017_LEDKGDTPLELGDDCSLALVWR (UniProt O94966)	-0.14	-0.0111
TRMT61A_Q96FX7_209_FCSFSPCIEQVQR (UniProt Q96FX7)	-0.023	-0.323
TTC27_Q6P3X3_514_ETPSLYCLLGDVLGDHSCYDK (UniProt Q6P3X3)	-0.201	-0.392
